PubChem BioAssay AID2107 (National Center for Advancing Translational Sciences (NCATS), 2009)
About 20 (0.008%) of roughly 240,000 compounds were called active. About 1% were inconclusive and are not listed. Calls come from the whole dose curve; as a rule, active = well fitted inhibition curve with a large enough effect; inconclusive = small, poorly fitted or top-dose-only effect, or effect the other way; inactive = flat fitted curve, though single readings scatter. Only a sample is shown.

molecular target: Alpha-galactosidase A (Homo sapiens) (UniProt P06280); experiment: qHTS Assay for Inhibitors and Activators of Human alpha-Galactosidase From Spleen Homogenate; details: 4MU-alpha-Gal fluorescence, 40 min; series mostly up to 80 µM;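 note: 0% = enzyme with vehicle and -100% = no enzyme basal signal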
Excerpt: NIH Chemical Genomics Center [NCGC] NIH Molecular Libraries Probe Production Centers Network [MLPCN] MLPCN Grant: R03 MH084842-01 Assay Submitter (PI): Wei Zheng NCGC Assay Overview: Alpha-galactosidase is a homodimeric glycoprotein that hydrolyzes the terminal alpha-galactosyl moieties from glycolipids and glycoproteins. Deficiency of this enzyme results in Fabry Disease with progressive accumulation of globotriaosylceramide and other glycosphingolipids in vascular endothelial cells that causes renal failure, myocardial infarction and stroke, and premature death in patients. It has been reported that the improper folding and trafficking of alpha-galactosidase resulting from genetic mutations may account for a significant number of Fabry patients. […] We optimized this alpha-galactosidase assay in 1536-well plate format for identification of novel small molecule inhibitors or activators with structures other than the sugar analogs in order to develop new pharmacological chaperones. In particular, this assay is directed towards discovering compounds active in more natural setting, tissue homogenate, that may have been missed by screens of the purified enzyme under more stringent conditions.
NCGC Assay Protocol Summary: This is a fluorogenic enzyme assay with 4-methylumbelliferyl-alpha-D-galactopyranoside as the substrate and human spleen homogenate containing alpha-galactosidase as the enzyme preparation. Upon hydrolysis of this fluorogenic substrate, the resulting product, 4-methylumbelliferone (which excites at 365 nm and emits at 440 nm) can be detected by a fluorescence plate reader. Data were normalized to the controls for basal activity (without enzyme) and 100% activity (with enzyme). The AC50 values were determined from concentration-response data modeled with the standard Hill equation. Assay buffer: 50 mM citric acid (titrated with potassium phosphate to pH 5.0), 0.01% Tween-20 (pH 5.0 is an optimal condition for this enzyme assay) 1536-well assay protocol for the alpha-galactosidase from human spleen homogenate: (1) Add 2 ul/well spleen homogenate (1 ug) (2) Add 23 nL compounds in DMSO solution. The final titration was 0.5 nM to 58 uM. (3) Add 2 ul of substrate (1 mM final) (4) Incubate at 37C for 40 min (5) Add 2 ul stop solution (1M NaOH and 1M Glycine mixture, pH 10) (6) Detect the assay plate in a ViewLux plate reader (PerkinElmer) with Ex=365 nm and Em=440nm. Keywords: Alpha-galactosidase, Fabry Disease, pharmacological chaperone, chaperone therapy, high throughput screening, alpha- galactosidase inhibitor, MLSMR, MLSCN, NIH Roadmap, qHTS and NCGC

Sequence of Alpha-galactosidase A (Homo sapiens) (P06280 32-429 limits assumed): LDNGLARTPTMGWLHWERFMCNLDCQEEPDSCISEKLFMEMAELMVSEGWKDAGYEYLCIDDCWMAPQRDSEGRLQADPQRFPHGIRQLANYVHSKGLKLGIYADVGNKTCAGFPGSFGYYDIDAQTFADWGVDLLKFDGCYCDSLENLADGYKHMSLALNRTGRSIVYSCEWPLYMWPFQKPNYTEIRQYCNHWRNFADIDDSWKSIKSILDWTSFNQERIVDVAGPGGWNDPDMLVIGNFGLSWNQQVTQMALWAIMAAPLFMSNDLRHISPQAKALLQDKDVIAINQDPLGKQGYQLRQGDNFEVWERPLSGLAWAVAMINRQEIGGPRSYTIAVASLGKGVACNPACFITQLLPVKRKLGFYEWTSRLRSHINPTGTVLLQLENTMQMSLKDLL

Activity change, negative = inhibition, inactive:
COC(=O)Cc1csc(/N=C/c2c(O)n(-c3cccc(C(F)(F)F)c3)c(=O)c3ccccc23)n1, C/C(CCN1CCCCc2nc(C)c(C)cc21)=N\O[C@@H](C)c1cn([C@@H]2COC[C@@H]2O)nn1 2.02% [at 17.5 µM], Cc1nc(C(=O)NCc2ccccc2)sc1C1(C)CC(c2cccnc2)=NO1 (configuration not stated), CCOC(=O)c1cc(C)nc(S(C)(=O)=O)c1C#N, Cc1cc2oc(=O)cc(-c3ccccc3)c2c(C)c1/C=C/c1ccc(F)cc1, CCOc1ccc(NC(=O)COc2ccc(C(=O)NC3CCCc4ccccc43)cc2OC)cc1 (configuration not stated), O=C(COC(=O)c1ccc(Cl)nc1)NCc1ccc2c(c1)OCO2, COc1cc(OC)c2c(C)cc(=O)oc2c1C(CCN1CCCCC1)c1ccc(N(C)C)cc1 (configuration not stated), COCCCNC(=S)NCCNc1nc2cc(C)c(C)cc2cc1C#N, O=C(O)c1ccc(/C=C2/SC(=S)N(c3cccc(C(F)(F)F)c3)C2=O)cc1, CCO[C@@H]1OC(C(=O)NCc2nc3ccccc3[nH]2)=C[C@H](C2CCCCC2)[C@H]1CCCO, C=CCCN(C(Cc1ccccc1)C(=O)OC)S(=O)(=O)c1cc(Br)ccc1Br (configuration not stated), COc1ccc(CN2CCC(=O)c3ccccc3S2(=O)=O)cc1, CCOC(=O)C1=C(C)NC2=C(C(=O)CC(C)(C)C2)C1c1ccsc1 (configuration not stated), O=C(NCC1CC1)C1(C(F)(F)F)C/C(=C\CCO)CCCO1 (configuration not stated), Cc1scc(C(=O)NNC(=S)NCC(C)C)c1C, CCCN1CCC(=O)N(C(CSc2ccc(C)cc2)Cc2ccccc2)CC1 (configuration not stated), Cc1cc(C(=O)OCC(=O)N2c3ccccc3NC(=O)C2(C)C)c(C)n1-c1ccccc1, O=C1/C(=C\c2ccccc2Cl)SC(=S)N1CCC(=O)N1CCCc2ccccc21, COc1cccc(N(C(=O)c2ccn[nH]2)C2(C(=O)Nc3c(C)cccc3C)CCCCC2)c1, OCC1(Cc2ccccc2C(F)(F)F)CCN(Cc2cccc3cnccc23)CC1, C=C1/C(=C\C=C2\CCCC3(C)C2CCC3C(C)/C=C/C(O)C2CC2)CC(O)CC1O (configuration not stated), Cc1noc(C)c1-c1ccc2ncnc(NCc3ccc4[nH]ccc4c3)c2c1, CC(=O)OCC(NC(=O)C(Cc1ccccc1)NC(=O)OC(C)(C)C)C1OC(n2ccc(=O)[nH]c2=O)C(OC(C)=O)C1OC(C)=O (configuration not stated), COc1ccc(C2CC(O)(c3ccccc3)Oc3cc(C)cc(C)c32)cc1 (configuration not stated), Cn1c(N)c(C(=O)COC(=O)/C=C/c2ccc(OC(F)F)cc2)c(=O)n(C)c1=O, COc1ccc(Br)cc1C1C2C=CCC(C)C2C(=O)N1Cc1ccccc1 (configuration not stated), N#CC1=C(N)Oc2c(ccc3cccnc23)C1c1ccncc1 (configuration not stated), COC(=O)C1(C(C)=O)CC2=CC[C@H]3C(=O)N(c4ccccc4)C(=O)[C@H]3[C@@H]2Cc2ccccc2[C@@H]1C[N+](=O)[O-] (some centres not stated), N#Cc1ccc(OCc2nnc(-c3ccc([N+](=O)[O-])cc3)o2)cc1, CCOCCOC(=O)C(C)Oc1ccc(Oc2ncc(C(F)(F)F)cc2Cl)cc1 (configuration not stated), CSc1ccccc1N1CCN(CCCCCC(=O)NC2CCCc3ccccc32)CC1 (configuration not stated), Cc1cc(N(C)C)nc(Cl)n1, Cc1cccc(NC(=S)NCCc2ccc(F)cc2)c1C, CCn1c(SCC(=O)N/N=C/c2ccncc2)nc2ccccc21, Cc1ccc(Br)cc1, COc1ccc(C(=O)C2CCCN(C(=O)c3cnsn3)C2)c(C)c1 (configuration not stated), CC(C)(C)c1ccc(OC2=CS(=O)(=O)c3ccccc32)cc1, CCn1cc(C(=O)NCCCN2CCCCCC2)c(=O)c2cc(S(=O)(=O)N3CCc4ccccc4C3)ccc21, Cc1ccc(C)c(NS(=O)(=O)c2cc(Br)cnc2N)c1, CCN(CC)/[N+]([O-])=N/Oc1cc(O/[N+]([O-])=N/N2CCCC2CO)c([N+](=O)[O-])cc1[N+](=O)[O-] (configuration not stated), CCn1c(NC(=O)c2nn(C)cc2Br)nc2ccccc21, O=C(/C=C/Sc1ncn[nH]1)c1ccc(Cl)cc1, Cc1cc(C)nc(SC(C)C(=O)N/N=C/c2cccs2)n1 (configuration not stated), CCN(CC)CCN1C(=O)C(=O)/C(=C(/O)c2cnn(-c3ccccc3)c2C)C1c1cccs1 (configuration not stated), Cc1cc(F)ccc1S(=O)(=O)N1CCCOC1CNC(=O)C(=O)NCCC1=CCCCC1 (configuration not stated), CN(Cc1nc2ccc(F)cc2[nH]1)Cc1nc(CC2CC2)no1, COc1ccc(C(CCN2CCOCC2)c2c(OC)cc(OC)c3c2OC(=O)CC3c2ccc(OC)cc2)cc1 (configuration not stated), O=C1C2C(c3ccccc3)CC=CC2C(c2ccoc2)N1Cc1ccccc1 (configuration not stated), O=C1C[C@@H](c2ccc3ccccc3c2)N1S(=O)(=O)c1ccccc1[N+](=O)[O-], Cc1onc(-c2c(Cl)cccc2Cl)c1C(=O)NNC(=O)c1c(-c2c(Cl)cccc2Cl)noc1C, COc1ccc(C(=O)C[n+]2ccc(N)c(C)c2C)cc1, CCN(C(=O)COC(=O)c1cc(NS(=O)(=O)c2ccc(Cl)c([N+](=O)[O-])c2)ccc1O)C1CCCCC1, Cc1ccc(-c2nn(-c3ccccc3)cc2C(=O)Nc2cccc(S(=O)(=O)N3CCOCC3)c2)cc1, CCc1nc(C)cn1S(=O)(=O)c1cc([N+](=O)[O-])ccc1Cl, COc1ccc(CN2CCC(c3nc4ccc(Cl)cc4[nH]3)CC2)cc1, O=C(COc1ccc(NC(=O)c2ccccc2[N+](=O)[O-])cc1)c1ccc(F)cc1, C=C1CCN(C(CC(C)C)C(=O)N2CCOCC2)S(=O)(=O)c2ccccc21 (configuration not stated), CC(C)C[C@@H](N)c1nnc(SCC(=O)c2ccc(Cl)cc2)o1, Fc1ccc(Cl)cc1-c1nc(Nc2ccncc2)c2nccnc2n1, Cc1scc(C(=O)NNC(=S)NCc2ccccc2)c1C, Cc1cccc(-[n+]2c(-c3cccc(Br)c3)[nH]c3nc4ccccc4nc32)c1
